The list is not random: actives were taken first. Their share in the collection is about 21%.
Shiga toxin inh – blocks Shiga toxin action in Vero cells; Vero cells, Shiga toxin protein synthesis inhibition reporter; inhibition, % at 38.7 µM; hit rate 9.2% among 290,000; in the data active = inhibition mostly above about 28%, no sharp cut-off; inactive = mostly below about 43%; also: 0% is about no effect
Pf growth 96h – P. falciparum growth inhibition at 96 hour, primary screen for plastid delayed-death inhibitors; P. falciparum luciferase reporter growth, 96 h; Potency, µM (highest dose often 28.7 µM), for inactives: at the highest dose activity change, negative = inhibition, hits mostly inhibitors; hit rate 6.9% among 320,000; AID 504834; also: potency is read from the fitted curve at half-maximal effect; % is scaled to controls: 0 for no effect and ±100 for the full control effect
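Delayed-death screen, second-generation endpoint: infected erythrocytes, 2% hematocrit, 0.05% parasitemia final; 96 hours at 37 C, 5% CO2; luciferase detection reagent; luminescence decrease equals reduced growth.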
Pf growth 48h – P. falciparum growth inhibition at 48 hours (one generation) | P. falciparum luciferase growth in erythrocytes, 48 h | Potency, µM (highest dose often 28.7 µM), without a hit: at the top dose activity change, negative = inhibition, usual class: inhibitors | hit rate 5.9% among 310,000 | AID 504832; also: potency is read from the fitted curve at half-maximal effect; % is scaled to controls: 0 for no effect and ±100 for the full control effect
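Here the parasites carry a stable luciferase gene and grow inside erythrocytes in Albumax-based RPMI medium with compound for one erythrocytic cycle. Activity is scored as loss of luminescent signal.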
HCV inh – blocks hepatitis C virus | Huh7.5.1 HCVcc-Cre infection, luciferase reporter, 44 h | Potency, µM (doses to about 41.8 µM), without a hit: at the highest dose activity change, negative = inhibition, actives largely listed as inhibitors | hit rate 3.4% among 340,000 | AID 651820; also: potency is read from the fitted curve at half-maximal effect; % is scaled to controls: 0 for no effect and ±100 for the full control effect
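Reporter virus HCVcc-Cre (~0.5 moi) infects cells exposed to compound; seeding density 1,000 cells/well with 4 h settling beforehand. Luminescence, 15 sec read, taken 44 h post-infection following a 15 min RT substrate incubation.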
CHX counter – counter-screen for Shiga toxin inhibitors: cycloheximide protein synthesis inhibition; cell reporter, cycloheximide protein synthesis inhibition counterscreen; max response, %; hit rate 12% among 300,000; AID 2314; in the data active = max response mostly above about 13%, no sharp cut-off; inactive = mostly below about 14%; also: read at 38.3 µM for the half of the compounds with a filed dose; 0% is about no effect
AMA1 RON2 block – AMA1-RON2 (P. falciparum) interaction inhibition; AID 720542; hit rate 0.2% among 360,000; AlphaScreen AMA1-biotinylated RON2 peptide binding; Potency, µM (doses to about 58.2 µM), for inactives: top-dose activity change, negative = inhibition, hits mostly inhibitors;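 also: potency is read from the fitted curve at half-maximal effect; 0% = vehicle wells and -100% = peptide control; nearly all actives have a fitted effect of over 45% in size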
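AMA1 (3D7) with his tag at 25 nM final met compounds first, then biotinylated RON2 peptide at 25 nM; detection used donor plus acceptor beads, 10 µg/mL apiece, read by AlphaScreen after 30 min at room temperature.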
HCV inh confirm – HCV inhibition, cherry-pick confirmation; shares compounds with HCV inh; HCVcc-Cre infectious virus cell assay, luciferase, inhibition; Potency, µM (top dose mostly 41.8 µM), without a hit: at the top dose activity, negative = inhibition, most hits filed as inhibitors; hit rate 78% among 640; AID 720575; also: potency is read from the fitted curve at half-maximal effect; nearly all actives have a fitted effect of over 80% in size
HCV host tox – counter-screen for HCV inhibitors: host cell cytotoxicity. shares compounds with HCV inh. HCV host cell line cytotoxicity counterscreen. Potency, µM (highest dose often 41.8 µM), without a hit: at the highest dose activity change, negative = cytotoxicity, most hits filed as inhibitors. hit rate 22% among 640. AID 720576;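 also: potency is read from the fitted curve at half-maximal effect; 44 h compound exposure; % is scaled to controls: 0 for no effect and ±100 for the full control effect; nearly all actives have a fitted effect of over 55% in size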
Numbers without * were called inactive; ? = inconclusive; . = not tested or not shown; [ ] = another dose, or the depositor's remark. Unless noted, calls follow the shape of the dose curve; as a rule, active = well fitted curve in the direction sought with a large enough effect; inconclusive = small, poorly fitted or top-dose-only effect, or another doubt; inactive = no such curve, though single readings can be large; an effect the other way counts as inactive or inconclusive.

SMILES	Shiga toxin inh	Pf growth 96h	Pf growth 48h	HCV inh	CHX counter	AMA1 RON2 block	HCV inh confirm	HCV host tox
COC(=O)C1=C(C(=O)OC)SC2(S1)C(C(=O)OC)=C(C(=O)OC)Sc1c2ssc1=O	.	.	.	?	.	28µM*	10µM*	7.9µM*
O=c1[nH]c(=O)n(CCC2=CCCCC2)c(O)c1C=Nc1cccc(F)c1	-18	54%	15%	-2%	8	-4%	.	.
Cn1c(SCC(=O)Nc2ccccc2F)nc2c(c1=O)SCC2	-12	0%	?	6.3µM*	-1	1%	22µM*	-22%
Cc1cc(C)cc(-n2c(C)c3c(C)nnc(C)c3c2C)c1	-13	?	?	2.2µM*	-5	12%	11µM*	-14%
COC(=O)c1cc(-n2cccc2)ccc1N1CCOCC1	-9	4%	7%	6%	2	4%	.	.
C[C@H](N)C(=O)N[C@@H](Cc1ccc(F)cc1)C(=O)N[C@@H](CCCN=C(N)N)C(=O)N[C@@H](CC1CCCCC1)C(=O)N[C@@H](CCCCN=C(N)N)C(=O)N[C@@H](Cc1ccc(O)cc1)C(N)=O	-6	.	.	.	7	.	.	.
CCOC(=O)c1n[nH]n(-c2cc(Cl)cc(Cl)c2)c1=O	-8	6%	?	15%	-2	3%	.	.
c1ccc(Nc2nc(NCc3ccco3)c3ccccc3n2)cc1	33*	?	?	4µM*	16*	-25%	14µM*	25µM*
COc1cc(C)c(C(=O)Oc2cc(C)c(C(=O)O)c(O)c2)c(O)c1	25	-14%	-6%	0.79µM*	-2	-1%	-10%	-13%
O=C(NC1c2ccccc2-c2ccccc21)c1ccco1	-5	?	?	?	0	-4%	7.9µM*	-93%
COc1ccc(Nc2nc(NC(C)(C)C)nc(N3CCOCC3)n2)c(OC)c1	-4	21%	?	7.1µM*	2	?	7µM*	16%
O=C(CN1CCC(C(O)(c2ccccc2)c2ccccc2)CC1)Nc1cc(Cl)ccc1Cl	-9	130%	?	-19%	12	8%	.	.
CCCCNC(=O)c1cccc2c(=O)c(C)c(-c3ccccc3)oc12	1	?	4%	?	1	4%[2.32 µM]	.	.
Cc1cc(C)c2nc(NNC(=O)c3ccc(S(=O)(=O)N4CCc5ccccc5C4)cc3)sc2c1	20	3.7µM*	2.3µM*	4.5µM*	1	41%	3.5µM*	?
CN(C(=O)COC(=O)c1cc2ccccc2cc1O)C1CCCCC1	.	-9%	-17%	15%	.	-4%	.	.
CCOC(=O)C1=C(CN2CCCCC2)NC(=O)NC1c1cc(C)ccc1C (stereo not drawn)	-5	0%	.	.	-2	-1%	.	.
Cc1cc(C)c2nc(NC(=O)CN3C(=O)NC4(CCCC4)C3=O)sc2c1	.	-3%	0%	?	.	-7%	.	.
O=C(NNC(=S)NCc1ccco1)c1cccs1	-6	?	5%	6%	0	48%	.	.
CCCN(C)C1CN(Cc2cn(Cc3ccc(F)cc3)nn2)S(=O)(=O)C1 (stereo not drawn)	.	.	.	.	.	1%	.	.
NC(=O)c1ncn([C@@H]2O[C@H](CNCc3ccc(-c4cc(C(F)(F)F)ccc4Cl)o3)[C@@H](O)[C@H]2O)n1	.	.	.	3.2µM*	.	9%	-17%	0.025µM*
Cc1cccc(C)c1Nc1nnc(SCc2cc([N+](=O)[O-])cc3c2OCOC3)s1	-6	?	.	-5%	5	-3%	.	.
O=C(CN1C(=O)COc2ccccc21)NCCCN1CCOCC1	-11	2%	10%	8%	10	3%	.	.
Cc1cc(NC(=O)CSC2=Nc3ccccc3C3=NC(Cc4ccccc4)C(=O)N23)n[nH]1 (stereo not drawn)	9	?	?	-8%	-2	0%	.	.
COc1cc2c(cc1NC(=O)COC(=O)CNS(=O)(=O)c1ccc(C)cc1)oc1ccccc12	83	0%	35%	?	24*	-14%	7.9µM*	-11%
Cn1cnc(S(=O)(=O)NC2CCN(Cc3c(F)cccc3Cl)CC2)c1	-12	0%	82%	1%	-3	-6%	.	.
SMILES	Shiga toxin inh	Pf growth 96h	Pf growth 48h	HCV inh	CHX counter	AMA1 RON2 block	HCV inh confirm	HCV host tox
COC(=O)C1=C(c2ccc(-c3ccccc3)c(F)c2)C[C@@H]2CC[C@H]1N2C(=O)N1CCOCC1	.	?	?	3.5µM*	.	-2%	7.9µM*	7µM*
c1cc2c(cc1C1=NNC(=NC3CC3)SC1)OCCO2	-20	-44%	-57%	-16%	-8	76%	.	.
COc1ccc(NC(=O)c2sc(=O)n(Cc3ccc4ccccc4c3)c2C)cc1OC	.	.	.	.	.	-4%	.	.
COc1ccc(/C=N\NC(=O)c2ccccc2[N+](=O)[O-])cc1COc1c(F)c(F)c(F)c(F)c1F	6	-10%	36%	2.5µM*	11	-7%	13µM*	-20%
Oc1ccc(Br)cc1-c1ccn[nH]1	42*	30%	23%	?	10	58%	-28%	-20%
COc1ccc(S(=O)(=O)N[C@@H](C)C(=O)OCC(=O)Nc2cc3oc4ccccc4c3cc2OC)cc1	103*	82%	51%	6.3µM*	15*	-1%	22µM*	24%
COc1ccc(OC)c(NC(=O)/C=C/c2ccc(S(=O)(=O)N3CCOCC3)cc2)c1	.	2.9µM*	12µM*	?	.	-3%	11µM*	?
COC(=O)C1=C(C)NC=C([N+](=O)[O-])C1c1ccc(OC)cc1 (stereo not drawn)	-2	?	-1%	11%	-3	8%	.	.
O=C(/C=C\c1ccc2c(c1)OCO2)Nc1c2c(nn1-c1ccc(Cl)cc1)CSC2	-20	10µM*	?	?	-4	0%	13µM*	13%
Cc1ccccc1NC(=O)CSc1nc2ccccc2c(=O)n1C	-8	54%	-5%	3.2µM*	10	-1%	8.9µM*	14µM*
O=C(N/N=C/c1ccncc1)c1ccc(OCc2ccccc2)cc1	25	?	?	-20%	1	0%	.	.
O=C(C=Cc1cccnc1)c1ccccc1	.	.	.	?	.	7%	.	.
O=C(NCc1cccs1)C1C(=O)Nc2ccccc2C(=O)N1Cc1ccccc1 (stereo not drawn)	.	.	.	.	.	7%	.	.
O=C(c1cccc(C(F)(F)F)c1)C1CCCN(C(=O)CCc2cnccn2)C1 (stereo not drawn)	7	?	-19%	-9%	2	3%	.	.
N=c1c(S(=O)(=O)c2ccc(Cl)cc2)cc2c(=O)n3ccccc3nc2n1C1CCCC1	-6	61%	?	?	-3	-1%	.	.
Cc1ccc(S(=O)(=O)N(C)C)cc1-n1c(SCC(=O)Nc2ccc(F)cc2Cl)nc2ccccc2c1=O	-7	?	13µM*	1.3µM*	1	11%[11.6 µM]	14µM*	38%
Cc1ccc(OCCCCNC2CCCC(C)C2C)c(C)c1 (stereo not drawn)	-4	?	?	7.9µM*	-3	-7%	25µM*	?

Screening results as filed in PubChem BioAssay.
